VDR inhibitor: blocks the human vitamin D receptor; P11473; VDR-SRC2-3 peptide fluorescence polarization, 2 h; Potency, µM, for inactives: max response, negative = inhibition, usual class: inhibitors; hit rate 0.93% among 400,000
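Signal is fluorescence polarization, reporting how far test compounds block the interaction of VDR with the SRC2-3 coregulator peptide after a 2 h room-temperature incubation.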
GCN5L2 inh: inhibitors of human GCN5L2 histone acetyltransferase; hit rate 0.21% among 390,000; AID 504327; Potency, µM (top dose mostly 58.9 µM), for the others: top-dose activity change, negative = inhibition, actives largely listed as inhibitors; GCN5L2 HAT assay, ThioGlo1 CoA-SH fluorescence
Target sequence (Q92830 whole entry, looked up): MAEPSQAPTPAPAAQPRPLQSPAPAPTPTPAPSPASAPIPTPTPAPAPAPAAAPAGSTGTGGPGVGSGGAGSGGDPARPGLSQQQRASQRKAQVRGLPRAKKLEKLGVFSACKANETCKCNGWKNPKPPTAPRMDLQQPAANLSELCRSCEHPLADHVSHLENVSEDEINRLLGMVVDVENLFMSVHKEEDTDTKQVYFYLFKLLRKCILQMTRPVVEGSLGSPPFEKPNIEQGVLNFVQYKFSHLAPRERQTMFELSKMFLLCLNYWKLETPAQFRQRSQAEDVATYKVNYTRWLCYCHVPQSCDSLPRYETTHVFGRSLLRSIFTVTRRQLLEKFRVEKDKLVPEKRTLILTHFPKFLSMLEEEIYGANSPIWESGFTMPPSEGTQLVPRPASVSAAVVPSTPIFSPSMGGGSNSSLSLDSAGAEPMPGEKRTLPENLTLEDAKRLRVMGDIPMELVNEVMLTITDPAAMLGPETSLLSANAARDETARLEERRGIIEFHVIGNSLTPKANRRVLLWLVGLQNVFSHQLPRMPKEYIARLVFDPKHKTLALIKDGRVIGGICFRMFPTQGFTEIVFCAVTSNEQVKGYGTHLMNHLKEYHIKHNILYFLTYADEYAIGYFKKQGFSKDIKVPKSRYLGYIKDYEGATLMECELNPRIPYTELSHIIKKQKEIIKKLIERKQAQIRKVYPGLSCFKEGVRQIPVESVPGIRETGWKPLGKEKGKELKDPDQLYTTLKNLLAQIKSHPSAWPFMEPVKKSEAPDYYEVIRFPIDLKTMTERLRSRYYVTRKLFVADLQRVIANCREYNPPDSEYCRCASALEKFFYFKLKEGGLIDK
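Enzyme at 20nM final was mixed with library compounds for 15 min at room temperature. Peptide H3(1-25) at 75uM, acetyl-CoA at 70uM and ThioGlo1 at 50uM were then added. Plates were read immediately and after 20 min (Ex340nm/Em540nm).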
TDP1 inh: blocks human tyrosyl-DNA phosphodiesterase 1 | Q9NUW8 | Potency, µM (highest dose often 130 µM), for the others: at the highest dose activity change, negative = inhibition, hits mostly inhibitors | hit rate 0.28% among 350,000 | recombinant TDP1, AlphaScreen DNA substrate cleavage; note: nearly all actives have a fitted effect of over 40% in size
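Enzyme-compound mixtures sat 15 min at room temperature, followed by a 5 min reaction with 15 nM final substrate and 10 min with AlphaScreen beads. Recombinant human Tdp1 was used at 1 nM final.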
TDP1 cell noCPT: qHTS for Inhibitors of human tyrosyl-DNA phosphodiesterase 1 (TDP1): qHTS in cells in absence of CPT; DT40 Tdp1-/- hTDP1 cells, no CPT, ATP luminescence, 48 h; Potency, µM (series often up to 46.2 µM), inactives show top-dose activity change, negative = growth inhibition, most hits filed as inhibitors; AID 686978, 2013; hit rate 15% among 420,000; note: nearly all actives have a fitted effect of over 55% in size
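Compound effects on proliferation are scored in DT40 Tdp1-/-;hTDP1 cells in the absence of CPT. ATP levels (CellTiter-Glo luminescence) are recorded after a ≥48 hr, 37 °C incubation.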
PLK1 PBD inh: inhibitors of human PLK1 polo-box domain binding; Plk1 PBD binding of FITC phosphopeptide, fluorescence polarization; Potency, µM, without a hit: max response, negative = inhibition, usual class: inhibitors; hit rate 2.8% among 360,000; P53350; AID 720504; note: series mostly up to about 57 µM; nearly all actives have a fitted effect of over 65% in size
TDP1 cell CPT: DT40-hTDP1 cell growth loss with CPT; chicken DT40 Tdp1-/-;hTDP1 cells + 20 nM CPT, ATP luminescence, 48 h; Potency, µM (top dose mostly 46.2 µM), without a hit: top-dose activity change, negative = growth inhibition, actives largely listed as inhibitors; hit rate 12% among 420,000; note: nearly all actives have a fitted effect of over 55% in size
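Cell growth measured by CellTiter-Glo luminescence after a minimum 48 h, 37 C compound exposure with 20 nM CPT in Tdp1-knockout DT40 cells stably expressing hTDP1, seeded 400/well; qHTS titration format.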
Starred values were filed as active, the others as inactive; ! = not confirmed by another sample; [ ] = dose if it differs, or a comment. Sampled rows, rich in hits. Any-hit rate of the full collection: about 18%. Calls come from the whole dose curve; as a rule, active = well fitted curve in the direction sought with a large enough effect; inconclusive = small, poorly fitted or top-dose-only effect, or another doubt; inactive = no such curve, though single readings can be large; an effect the other way counts as inactive or inconclusive. % is set by controls: 0 for no effect and ±100 for the full control effect; potency is the fitted concentration of half-maximal effect.

What do the screens show for `Cc1ccc(C(C)(C)C)c(OCCOCCN2CCCC2)c1`?
VDR inhibitor: -7.1%; GCN5L2 inh: -1.2%; TDP1 inh: 0.0%; TDP1 cell noCPT: inconclusive; PLK1 PBD inh: 4.3%; TDP1 cell CPT: 14.6µM*

How did Cc1ccc(CNC(=O)c2cc(S(=O)(=O)N3CCCCCC3)cn2C)cc1 do in these assays?
VDR inhibitor: 14.8%; GCN5L2 inh: -5.6%; TDP1 inh: 4.1%; TDP1 cell noCPT: -28.7%; TDP1 cell CPT: -23.6%

How did O=C1N[C@@H](Cc2ccccc2)COC(=O)[C@@H](Cc2ccc(F)cc2)C/C=C\C[C@@H]1CC(=O)N(CCO)Cc1ccccc1 do in these assays?
VDR inhibitor: -6.8%; GCN5L2 inh: -7.4%; TDP1 inh: 1.1%; TDP1 cell noCPT: 18.4µM*; PLK1 PBD inh: -19.2%; TDP1 cell CPT: 23.1µM*

Results for Cc1cc(C(=O)C(C)OC(=O)c2ccc(NC(=O)CC#N)cc2)c(C)n1-c1ccccc1 (configuration not stated) ?
VDR inhibitor: 17.4%; GCN5L2 inh: -8.9%; TDP1 cell noCPT: 18.4µM*; PLK1 PBD inh: 1.8%; TDP1 cell CPT: inconclusive

How did CCCCN1C(=N)N([C@@H](CN2CCC[C@H]2CN2C(N)=NC[C@@H]2Cc2ccccc2)C(C)C)C[C@H]1Cc1ccccc1 do in these assays?
VDR inhibitor: -14.0%; GCN5L2 inh: -1.4%; TDP1 inh: -7.4%; TDP1 cell noCPT: 16.4µM*; PLK1 PBD inh: -18.6%; TDP1 cell CPT: inconclusive

How did CCN(CC)CCCOc1ccc(Cl)c(Cl)c1 do in these assays?
VDR inhibitor: -24.7%; GCN5L2 inh: -0.4%; TDP1 inh: -7.7%; TDP1 cell noCPT: inconclusive; PLK1 PBD inh: -11.0%; TDP1 cell CPT: -27.8%

What do the screens show for `C=C(C)Cn1c(SCC)nc2ccccc2c1=O`?
VDR inhibitor: 8.3%; GCN5L2 inh: 1.5%; TDP1 inh: -1.1%; TDP1 cell noCPT: 10µM*!; PLK1 PBD inh: 1.4%; TDP1 cell CPT: inconclusive

Results for CCN(CC)S(=O)(=O)c1ccc(/C=C/C(=O)OCC(=O)NCc2ccco2)cc1 ?
VDR inhibitor: -6.8%; GCN5L2 inh: inconclusive; TDP1 cell noCPT: inconclusive; PLK1 PBD inh: -15.5%; TDP1 cell CPT: 9.2µM*

What do the screens show for `Nc1c(CO)nnn1-c1ccccc1`?
VDR inhibitor: -9.6%; GCN5L2 inh: -1.4%; TDP1 inh: -5.3%; TDP1 cell noCPT: -2.5%; PLK1 PBD inh: -8.6%; TDP1 cell CPT: 19.6%

How did CCOC(=O)C1(Cc2ccccc2)CCN(Cc2ccc(C)s2)CC1 do in these assays?
VDR inhibitor: -28.2%; GCN5L2 inh: -1.0%; TDP1 inh: 3.5%; TDP1 cell noCPT: 23.1µM*; PLK1 PBD inh: -13.7%; TDP1 cell CPT: inconclusive

What do the screens show for `Cc1ccccc1NC(=S)NCc1cccn1C`?
VDR inhibitor: 8.2%; GCN5L2 inh: -1.0%; TDP1 inh: 8.0%; TDP1 cell noCPT: -0.7%; PLK1 PBD inh: -2.0%; TDP1 cell CPT: 2.6%

What do the screens show for `Cc1nn(C(C)C(=O)N2CCN(c3ccc(Cl)cc3)CC2)c(=O)c2cc3occc3n12` (configuration not stated)?
VDR inhibitor: 6.8%; GCN5L2 inh: -8.2%; TDP1 inh: 2.5%; TDP1 cell noCPT: 16.4µM*; TDP1 cell CPT: inconclusive

Results for O=C(c1ccc(S(=O)(=O)N2CCCCCC2)cc1)N1CCN(Cc2ccccc2)CC1 ?
VDR inhibitor: 15.7%; GCN5L2 inh: -7.0%; TDP1 inh: -0.5%[56.1 µM]; TDP1 cell noCPT: -26.8%; PLK1 PBD inh: 5.8%; TDP1 cell CPT: -29.8%

Assay outcomes (PubChem BioAssay)
